In PubChem BioAssay AID504832 (National Center for Advancing Translational Sciences (NCATS), 2011) one finds Potency and activity change, negative = inhibition data, which are given here for 97 compounds.

The campaign covered roughly 310,000 compounds. About 18,000 (5.8%) were called active. Entries that show only a call come without a potency. Not shown: some 22% with an inconclusive outcome. Calls follow the shape of the dose curve; as a rule, active = well fitted inhibition curve with a large enough effect; inconclusive = small, poorly fitted or top-dose-only effect, or another doubt; inactive = no such curve, though single readings can be large or run the other way. Only a selection was taken, and actives are over-represented in it overall.
Potency is read from the fitted curve at half-maximal effect.

The nature of this assay: Primary qHTS for delayed death inhibitors of the malarial parasite plastid, 48 hour incubation. The following applies: P. falciparum luciferase growth in erythrocytes; series mostly up to 28.7 µM. Summed up:
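Compounds are pin-transferred into medium, infected erythrocytes (2% hematocrit, 0.1% parasitemia final) are added, and plates sit one parasite generation at 37 C in 5% CO2. Detection reagent is then added and luminescence measured.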
Background: qHTS replaces the single test concentration by a dilution series.
In the case of `Cc1c(NS(=O)(=O)c2cc(C(=O)NCCc3ccc(F)cc3)cc(Cl)c2Cl)c(=O)n(-c2ccccc2)n1C`, the Potency result was “inactive”. For `CCOC(=O)CC1COCCN1C(=O)c1cc(COc2ccc(F)c(F)c2)on1` (configuration not stated), the Potency entry is “inactive”. The same measure, in the same setting: for `COc1ccc([C@@H]2[C@@H]3C(=O)N(C(C)(C)C)C(=O)[C@@H]3[C@]3(Cc4ccccc4)C(=O)N(c4cccc(Br)c4)C(=O)N23)cc1` the value was 2.62 µM (active); for `Cc1cccc(NS(=O)(=O)c2ccc(-c3cnc(C4CC4)o3)cc2)c1`, “inactive”; for `Cc1ccc(C)c(N2CCN(C(=O)Cn3ncn4cccc4c3=O)CC2)c1`, “inactive”. As to `Cc1cc(C)cc(OCC(=O)Nc2ccc(N3CCOCC3)cc2N2CCOCC2)c1`, the Potency was 11.7 µM (active). Regarding `COc1cc(CNCc2ccc(OC)c3ccccc23)cc(OC)c1OC`, the Potency entry is “inactive”. Turning to `O=C(CSc1nc2ccccc2c(=O)[nH]1)Nc1nc(-c2ccc(Br)cc2)cs1`, the Potency result is “inactive”. The same measure, in the same setting: for `CC(C)C(NC(=O)c1c(F)cccc1F)C(=O)NCc1ccncc1` (configuration not stated) the value was “inactive”; for `O=C(N/C(=C\c1ccc(O)cc1)C(=O)N1CCCCC1)c1ccccc1`, “inactive”. Same read-out and setting: for `c1ccc2cc3c(NCCN4CCOCC4)ccnc3cc2c1` the value was 0.147 µM (active). As to `O=C1NC(=O)C(c2ccc(Cl)cc2)N1` (configuration not stated), the Potency result was “inactive”.

On to `COc1ccccc1N1CCN(C(=O)c2c(-c3c(Cl)cccc3Cl)noc2C)CC1`, for which the Potency was 10.4 µM (active). As to `N#CCN(C(=O)COC(=O)C1CC2CCCC(C1)C2=O)c1ccccc1` (configuration not stated), the Potency result is “inactive”. Consider `C=CCn1c(CNS(=O)(=O)c2ccc(Br)cc2)nnc1SC`, for which the Potency entry was “inactive”. Regarding `COc1ccc(OC)c(-c2csc(NC(=O)COC(=O)C3CC3)n2)c1`, the Potency entry is “inactive”. Turning to `OC(CN=c1sc2ccccc2n1CC(O)COc1ccccc1)COc1ccccc1` (configuration not stated), the Potency is 13.1 µM (active). Consider `Cc1ccc(C(=O)NCC(=O)NCc2cc(=O)n(C)c(=O)n2C)cc1`, for which the Potency result was “inactive”. Still for that read-out and setting: then `Cc1cccc(NC(=O)Nc2cccc(Oc3c(F)c(F)c(F)c(F)c3F)c2)c1`, with 4.15 µM (active); and `COc1ccc(NC(=O)CCn2ccnc2)c(OC)c1`, with “inactive”; and `CCN(CC(=O)NCC(=O)Nc1cccc(C)c1C)Cc1ccccc1`, with “inactive”. As to `CC(C)Nc1ccc(-n2nc3ccccc3[n+]2[O-])cc1`, the Potency result is “inactive”.

Regarding `COC(=O)c1cc(NC(=O)c2ccco2)ccc1N1CCOCC1`, the Potency result is “inactive”. As to `Cc1cccc(C(=O)N2CCCC(Nc3ccc(C(C)C)cc3)C2)n1` (configuration not stated), the Potency result is “inactive”. Same read-out and setting: then `CCOc1ccc(S(=O)(=O)N(CC(=O)NCC(F)(F)F)Cc2ccco2)cc1`, with “inactive”; and `CSc1ncccc1C(=O)Nc1ccc(C)cn1`, with “inactive”; and `COc1ccc(-n2cc(CNC3CCOCC3)c(-c3cccc(F)c3)n2)cc1`, with 11.7 µM (active). Take `O=C(CC1Nc2ccccc2NC1=O)Nc1ccccc1NC(=O)CC1Nc2ccccc2NC1=O` (configuration not stated): the Potency result was “inactive”. In the case of `CC(=O)Nc1ccc(/C=N/NC(=O)c2cccs2)cc1`, the Potency result was “inactive”. Same read-out and setting: then `COc1cc2ccccc2cc1C(=O)Nc1ccc(NC(=O)c2cccs2)cc1`, with 11.7 µM (active); and `COc1ccc(C(=O)NC(=S)NC2CCCCC2)cc1`, with “inactive”; and `COc1ccc(CNC(=O)c2ccc3oc(C(C)C)nc3c2)cc1`, with “inactive”.

Turning to `COC(=O)CSc1nc2ccccc2c(=O)n1Cc1ccccc1`, the Potency entry is “inactive”. Take `CCN(C(=O)CSc1ncnc2c1cnn2-c1ccccc1)C1CCS(=O)(=O)C1` (configuration not stated): the Potency result was “inactive”.

Consider `CCS(=O)(=O)Nc1cccc(-c2cc(-c3ccccc3)c3cc(C)ccc3n2)c1`, for which the Potency result was “inactive”. Regarding `COC(=O)C1(CCSC)NC(c2ccc(OC)cc2OC)C2C(=O)N(c3cccc(C(C)=O)c3)C(=O)C21` (configuration not stated), the Potency result was “inactive”.

With `CC1CN(C(=O)COC(=O)c2cccc(NS(=O)(=O)c3ccccc3)c2)CC(C)O1` (configuration not stated), the Potency entry is “inactive”. As for `Cc1nn(-c2ccccc2)c2c1C(c1ccc(F)cc1)C(C#N)=C(N)O2` (configuration not stated), the Potency result was “inactive”.

With `CCCN1C(=O)C(Cc2nc3ccccc3c(=O)n2-c2ccccc2)c2cc(C)ccc21` (configuration not stated), the Potency is 13.1 µM (active).

For `CC(=O)c1ccc(S(=O)(=O)Nc2ccc(-c3ccc4nncn4n3)cc2)cc1`, the Potency result is “inactive”. As to `COCCCn1c(Cc2csc(Nc3cccc(Cl)c3)n2)nnc1SCC(=O)OC1CCCCC1`, the Potency was 8.28 µM (active).

With `CCC(=O)NCCc1nc2ccccc2n1CC`, the Potency result is “inactive”. As to `CCOC(=O)C1=C(c2ccccc2)NC(=O)NC1c1cc(OC)c(OC)cc1OC` (configuration not stated), the Potency result was “inactive”. On to `CC(C)=N/N=C1/NC(=O)C(Cc2ccccc2)S1` (configuration not stated), for which the Potency entry is “inactive”. Still for that read-out and setting: for `CCCNC(=O)c1ccc(N2CCC3(CC2)CC(c2cccc(Br)c2)=NO3)c(NC(=O)c2ccco2)c1` the value was 0.738 µM (active); for `CC(C)NC(=O)N1CCN(c2ccncc2S(=O)(=O)N2CCCCC2)CC1`, “inactive”; for `COc1cccc(N2CC(NS(=O)(=O)c3cccs3)CC2=O)c1` (configuration not stated), “inactive”.

On to `COc1cc(N2CCCC2)c(OC)cc1/C=C(/C#N)c1cccc(Br)c1`, for which the Potency is 14.7 µM (active). Still for that read-out and setting: then `COc1ccc(OCc2cc(C(=O)N3CCCC3)no2)c2ccccc12`, with “inactive”. Consider `CC(=O)Nc1ccc(S(=O)(=O)N2CCN(S(=O)(=O)c3cccs3)CC2)cc1`, for which the Potency entry is “inactive”. The same measure, in the same setting: then `COc1cccc(N2CC(C(=O)Nc3c(C)cccc3C)CC2=O)c1` (configuration not stated), with “inactive”; and `c1ccc2c(CSCc3nc4ccccc4[nH]3)cccc2c1`, with “inactive”.

With `O=C(NCc1cccnc1)c1cn(-c2ccccc2)nc1-c1cccs1`, the Potency entry was “inactive”. The same measure, in the same setting: for `COc1ccc2cc(S(=O)(=O)Nc3ccccn3)ccc2c1` the value was “inactive”. On the same count and under the same terms, for `Cc1ccc(NC(=O)c2c(NC(=O)CCC(=O)O)sc3c2CCCCC3)cc1` the value was “inactive”; for `O=S(=O)(c1ccc2c(c1)OCCO2)N1CCc2ccccc21`, “inactive”. `CSc1nc(-c2ccccc2)nc(C(Cl)Cl)n1`: the Potency entry was “inactive”. For the compound `CCCOc1ccc(Cc2c(O)nc(SC)[nH]c2=O)cc1C`, the Potency entry was “inactive”. Regarding `CCOc1ccc(/C=C/C(=O)N(CC)CC(=O)NCc2cccs2)cc1OC`, the Potency result was “inactive”.

In the case of `Cc1ccc(S(=O)(=O)Cn2nnnc2CN2CCN(Cc3ccc4c(c3)OCO4)CC2)cc1`, the Potency entry is “inactive”. For `O=C(C1=C[C@H](c2ccc(C(F)(F)F)cc2)C[C@H](OCc2ccc(CO)cc2)O1)N1CCN(Cc2ccccc2)CC1`, the Potency is 3.7 µM (active).

For `CCOc1ccc(N(C(=O)c2snc(C(N)=O)c2N)C(C(=O)NCC2CCCO2)c2c[nH]c3ccccc23)cc1` (configuration not stated), the Potency is 5.22 µM (active). Take `COc1cc(OC)c(N2CC(C(=O)Nc3cc(Cl)ccc3N3CCOCC3)CC2=O)cc1Cl` (configuration not stated): the Potency is 11.7 µM (active). Consider `COc1ccc(NC(=O)CCC(=O)Nc2cc(OC)c(NC(=O)c3ccco3)cc2OC)c(OC)c1`, for which the Potency result is “inactive”. In the case of `O=C(COC(=O)c1cccs1)NCc1cccs1`, the Potency entry was “inactive”. As to `N#CC1(NC(=O)COC(=O)CCN=C2NS(=O)(=O)c3ccccc32)CCCCC1`, the Potency result is “inactive”.

With `COc1ccc(C2CC(c3ccccc3)=NN2C(=O)c2ccc(Cl)c([N+](=O)[O-])c2)cc1` (configuration not stated), the Potency entry was “inactive”. Still for that read-out and setting: then `COc1ccc(C(=O)Nc2nncs2)c(OC)c1`, with “inactive”. `Cc1cc(C)cc(NS(=O)(=O)Cc2ccccc2)c1`: the Potency entry is “inactive”.

As to `Cc1ccc2nc(N3C(=O)C(O)=C(C(=O)c4ccco4)C3c3cccc(O)c3)sc2c1` (configuration not stated), the Potency result is “inactive”. Same read-out and setting: for `CC(=O)NCCc1ccc(S(=O)(=O)Nc2ccc(C)c(S(=O)(=O)N3CCOCC3)c2)cc1` the value was “inactive”; for `CN=C1S/C(=C\c2c(OC)cc(OC)cc2OC)C(=O)N1C`, “inactive”. Still for that read-out and setting: then `Cc1cccnc1NC(=O)Cn1c(=O)oc2ccccc21`, with “inactive”. Turning to `CCOc1cc(C(C(=O)NCC2CCCO2)N(C(=O)Cn2nnc3ccccc32)c2cccc(OC)c2)ccc1O` (configuration not stated), the Potency entry was “inactive”.

Turning to `Cc1nc(NCCN)c(C#N)c2c1COC(C)(C)C2`, the Potency entry was “inactive”. `O=C(Nc1ccccc1Cl)Nc1cccc2cccnc12`: the Potency result was “inactive”. Still for that read-out and setting: then `Cc1ccc(C(=O)OCC(=O)N2CC(C)CC(C)C2)cc1S(=O)(=O)N1CCCCC1` (configuration not stated), with “inactive”; and `COc1ccc(Cl)cc1C(=O)NNC(=S)NC1CCCC1`, with “inactive”; and `CS(=O)(=O)c1ccccc1C(=O)Nc1ccc2sccc2c1`, with “inactive”. In the case of `Cc1cccc(OCC(=O)NC(=S)Nc2ccccc2N2CCOCC2)c1`, the Potency result is “inactive”. Take `O=C(CSc1nnc(Nc2ccccc2F)s1)NC1CCCC1`: the Potency result was “inactive”. In the case of `COc1ccc(CC(=O)NC(C)CCc2ccccc2)cc1` (configuration not stated), the Potency result was “inactive”. As for `COc1ccc(C2C(C(C)=O)=C(O)C(=O)N2Cc2cccnc2)cc1` (configuration not stated), the Potency entry was “inactive”. With `Cc1cc(Nc2ccc(Br)cc2F)n2ncnc2n1`, the Potency entry is “inactive”. For the compound `N=c1oc2ccccc2cc1C(=O)NCc1ccccc1`, the Potency result was “inactive”. On the same count and under the same terms, for `COc1ccc(CCNC(=O)c2nnc(CS(=O)(=O)c3ccccc3)o2)cc1OC` the value was 2.33 µM (active); for `CC1(C)Cc2c(cnn2-c2cccc(F)c2)C(NC(=O)c2cc[n+]([O-])cc2)C1` (configuration not stated), “inactive”.

In the case of `CN1CCN(C(=O)c2ccccc2NC(=O)COc2ccccc2Cl)CC1`, the Potency result was “inactive”. As to `Cc1ccccc1C(=O)Nc1ccccc1NC(=O)c1ccccc1C`, the activity change, negative = inhibition is 1.11% [at 0.00184 µM] (inactive). As to `Fc1cc(Br)ccc1NC(=S)Nc1cccnc1`, the Potency entry is “inactive”. Same read-out and setting: for `Cc1nc(/N=C(\N)NC(=O)NC2CCCCC2)nc2ccccc12` the value was 2.94 µM (active).

Take `Cc1onc(-c2c(F)cccc2Cl)c1C(=O)N(C)CC(=O)Nc1cccc(F)c1`: the Potency result was “inactive”.

In the case of `COc1cccc(N(C(=O)c2ccn[nH]2)C2(C(=O)Nc3c(C)cccc3C)CCCCC2)c1`, the Potency was 9.28 µM (active). Still for that read-out and setting: then `CCC(C(=O)N1CCN(S(=O)(=O)c2sc(C(=O)O)c(C)c2C(=O)O)CC1)c1ccccc1` (configuration not stated), with “inactive”; and `Cc1cccc(OC(C)C(=O)N2CCc3ccccc3C2)c1` (configuration not stated), with “inactive”; and `CC(C)Cn1c(=O)c2ccccc2n2c(CCC(=O)NCc3ccccn3)nnc12`, with “inactive”. On to `CCc1ccc(/C=N/NC(=O)c2nnn(-c3nonc3N)c2CN2CCc3ccccc32)cc1`, for which the Potency result is “inactive”.
